# Assay results as given in PubChem BioAssay (NCI).
# Where “and” joins values, the source holds several entries; their conditions need not be identical. Identical values can stand only once. Compounds without any hit were thinned out: in the full panel of roughly 83,000, 20% have a hit.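 Method: cells in 96-well plates; compound added at one concentration; 48 h incubation; percent growth measured; values under 10 scored active.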 Calls of active or inactive are those of the source.
# Columns and labels:
# Assay in all cases: NCI-60 one-dose screen, 48 h (100 = growth as untreated, 0 = no growth, -100 = all killed)
# Settings in all cases: 10 µM unless noted
# HCT-15 colon = test system: HCT-15 colon
# HT29 colon = test system: HT29 colon
# SNB-75 CNS = test system: SNB-75 CNS
# SNB-19 CNS = test system: SNB-19 CNS
# U251 CNS = test system: U251 CNS
# PC-3 prostate = test system: PC-3 prostate
# SK-MEL-5 melanoma = test system: SK-MEL-5 melanoma
# UACC-62 melanoma = test system: UACC-62 melanoma
# LOX IMVI melanoma = test system: LOX IMVI melanoma
# SK-MEL-28 melanoma = test system: SK-MEL-28 melanoma
Compound,growth (HCT-15 colon),growth (HT29 colon),growth (SNB-75 CNS),growth (SNB-19 CNS),growth (U251 CNS),growth (PC-3 prostate),growth (SK-MEL-5 melanoma),growth (UACC-62 melanoma),growth (LOX IMVI melanoma),growth (SK-MEL-28 melanoma)
CC(C)(O)Cn1cc(-c2ccc3nc(OC4CC4)ccc3c2)c2c(N)ncnc21,95.3% (inactive) and 73.8% (inactive),74% (inactive) and 44.6% (inactive),40.2% (inactive) and 37.9% (inactive),74.8% (inactive) and 64.3% (inactive),82.1% (inactive) and 50.5% (inactive),56.8% (inactive) and 48.2% (inactive),84.3% (inactive) and 37.8% (inactive),48.4% (inactive),72.8% (inactive) and 30.4% (inactive),101% (inactive) and 71.5% (inactive)
CCN(CC)CCOc1ccc(/C=N/Nc2nc3c([nH]2)c(=O)n(C)c(=O)n3C)cc1,97.2% (inactive) and 103% (inactive),99.9% (inactive) and 91.4% (inactive),88.4% (inactive) and 90.3% (inactive),98.5% (inactive) and 102% (inactive),98.6% (inactive) and 113% (inactive),99.4% (inactive) and 88.5% (inactive),102% (inactive) and 107% (inactive),94.2% (inactive) and 99.8% (inactive),104% (inactive) and 92.3% (inactive),115% (inactive) and 112% (inactive)
CC(C)CNC(=O)c1ccccc1C(=O)NC1(C(=O)NCC(C)C)CCCC1,103% (inactive) and 106% (inactive),105% (inactive) and 104% (inactive),87.9% (inactive) and 94.6% (inactive),105% (inactive) and 108% (inactive),109% (inactive) and 105% (inactive),97.9% (inactive) and 96.3% (inactive),106% (inactive) and 115% (inactive),103% (inactive) and 107% (inactive),90.4% (inactive) and 101% (inactive),117% (inactive) and 115% (inactive)
CCOc1ccc2cc(-c3nn(CC4CCNCC4)c4ncnc(N)c34)ccc2c1,81.7% (inactive) and 29.8% (inactive),69.6% (inactive) and 18.5% (inactive),52.9% (inactive) and 24.8% (inactive),102% (inactive) and 65.9% (inactive),83.3% (inactive) and 40.2% (inactive),78% (inactive) and 31.4% (inactive),90.5% (inactive) and -2.12% (active),14.7% (inactive),83% (inactive) and 5.47% (active),104% (inactive) and -35.3% (active)
COc1ccccc1C(C)=O,108% (inactive) and 95.7% (inactive),114% (inactive) and 102% (inactive),105% (inactive) and 85.1% (inactive),116% (inactive) and 109% (inactive),107% (inactive) and 106% (inactive),89.7% (inactive) and 96.9% (inactive),105% (inactive) and 110% (inactive),109% (inactive) and 108% (inactive),103% (inactive) and 60.6% (inactive),121% (inactive) and 106% (inactive)
O=Nc1ccc(O)cc1,89.3% (inactive) and 92.3% (inactive),97.4% (inactive) and 97.5% (inactive),95.6% (inactive),106% (inactive) and 99.3% (inactive),101% (inactive) and 94.2% (inactive),85.1% (inactive) and 90% (inactive),98% (inactive) and 109% (inactive),90.2% (inactive) and 93.4% (inactive),90.8% (inactive) and 82.3% (inactive),113% (inactive)
CN(C)CCC(=O)c1ccc(Cl)cc1,111% (inactive) and 116% (inactive),106% (inactive) and 100% (inactive),78.6% (inactive) and 114% (inactive),95% (inactive) and 109% (inactive),113% (inactive) and 111% (inactive),92.5% (inactive) and 103% (inactive),103% (inactive) and 112% (inactive),98.5% (inactive) and 101% (inactive),113% (inactive) and 92.2% (inactive),107% (inactive) and 115% (inactive)
